Compounds without any hit were thinned out: in the full panel of roughly 83,000, 20% have a hit.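 Results are percent growth after 48 hours of single-concentration exposure. 100 means growth as in untreated cells, lower positive values show inhibition; negative values down to -100 show cell death.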 Unmarked numbers belong to inactive results. Activity calls are given as the source filed them. How the source made its calls: active means growth percent below 10; inactive means the rest.
Legend:
Assay in all cases: NCI-60 one-dose screen, 48 h (100 = growth as untreated, 0 = no growth, -100 = all killed)
Conditions in all cases: 10 µM unless noted
RPMI-8226 leukemia = system: RPMI-8226 leukemia
OVCAR-8 ovarian = system: OVCAR-8 ovarian
OVCAR-5 ovarian = system: OVCAR-5 ovarian
OVCAR-4 ovarian = system: OVCAR-4 ovarian
SK-OV-3 ovarian = system: SK-OV-3 ovarian
IGROV1 ovarian = system: IGROV1 ovarian
OVCAR-3 ovarian = system: OVCAR-3 ovarian
HS 578T breast = system: HS 578T breast
NCI/ADR-RES ovarian = system: NCI/ADR-RES ovarian
T-47D breast = system: T-47D breast
BT-549 breast = system: BT-549 breast
MDA-MB-435 melanoma = system: MDA-MB-435 melanoma
SW-620 colon = system: SW-620 colon
MCF7 breast = system: MCF7 breast
HCT-116 colon = system: HCT-116 colon
HCC-2998 colon = system: HCC-2998 colon
KM12 colon = system: KM12 colon

Structure (SMILES) | growth (RPMI-8226 leukemia) | growth (OVCAR-8 ovarian) | growth (OVCAR-5 ovarian) | growth (OVCAR-4 ovarian) | growth (SK-OV-3 ovarian) | growth (IGROV1 ovarian) | growth (OVCAR-3 ovarian) | growth (HS 578T breast) | growth (NCI/ADR-RES ovarian) | growth (T-47D breast) | growth (BT-549 breast) | growth (MDA-MB-435 melanoma) | growth (SW-620 colon) | growth (MCF7 breast) | growth (HCT-116 colon) | growth (HCC-2998 colon) | growth (KM12 colon)
Oc1c(Cl)cc(Cl)c2ccc(CN3CCCCC3)nc12 | 38.1% | 23% | 55.7% | 33.3% | 62.1% | 33.9% | 27.6% | 66.5% | 19.3% | 48.1% | 89.1% | 42.1% | 30.4% | 28.9% | 21.3% | 65% | 30.7%
N/C(=N\c1nc2c(Cl)cc(Cl)cc2s1)C(Cl)(Cl)Cl | 15.4% | 68.3% | 69.5% | 67.9% | 83.8% | 57.8% | -9.72% (active) | 22.1% | 68.3% | 32.3% | 110% | 75.6% | 60.6% | 24.8% | 51% | -1.09% (active) | 1.36% (active)
O=C(N/N=C/c1ccc([N+](=O)[O-])s1)c1[nH]c2ccc(Br)cc2c1-c1ccccc1 | 0.935% (active) | -8.62% (active) | 27.9% | 55.9% | 45.8% | 24.4% | 24.1% | 11.6% | 17.3% | 59.7% | -19% (active) | -35.3% (active) | 3.34% (active) | 7.64% (active) | -7.92% (active) | 0.797% (active) | 12.8%
CN(C)S(=O)(=O)c1oc(-c2ccccc2)nc1C#N | 76% | 94.4% | 100% | 99.7% | 136% | 38.8% | 62.4% | 107% | 107% | 59.6% | 64.4% | 78.9% | 0.559% (active) | 39.4% | 61.3% | 108% | 92.9%
O=C1NC(=C(Cl)Cl)/C(=N/S(=O)(=O)N2CCCCC2CC2(C(F)(F)F)N=N2)N1 (centres undefined) | -6.5% (active) | 17.6% | 91.1% | -10.2% (active) | 136% | -0.053% (active) | -15.1% (active) | 52.2% | 63.4% | 65.7% | 68% | 41.6% | -82.2% (active) | 9.63% (active) | -28.8% (active) | 5.46% (active) | 9.36% (active)
Clc1ccc2c(NCCCn3ccnc3)c3oc4ccccc4c3nc2c1 | 26.4% | 32.1% | 38.2% | 55% | 104% | 32.9% | 68.4% | 61.6% | 45% | 60.1% | 81.2% | 32.2% | 21.5% | 18.2% | 14% | 40.8% | 30.1%
O=C(N/N=C/c1ccc(Br)s1)c1[nH]c2ccc(Br)cc2c1-c1ccccc1 | 5.48% (active) | 2.61% (active) | 52% | 71.1% | 40.6% | 18.1% | 9.72% (active) | 23.6% | 16.6% | 75.7% | -11.8% (active) | -5.5% (active) | 23.6% | 7.06% (active) | -14.2% (active) | 20.5% | 8.2% (active)
COc1cc2nc(-c3ccc(C)cc3)cc(OCCCNCC3CCCO3)c2cc1OC (centres undefined) | 24.1% | 46.8% | 56.7% | 89.8% | 113% | 49.1% | 101% | 84.3% | 54.8% | 66% | 98.5% | 54.3% | 77.5% | 59.7% | 40.7% | 83.4% | 60%
Clc1ccc(Cc2nnc3sc(-c4cccnc4)nn23)cc1 | 97.5% | 96.6% | 94.7% | 94.2% | 114% | 95.4% | 107% | 101% | 81.3% | 89.2% | 95.5% | 101% | 99.1% | 88.7% | 101% | 105% | 99.7%
O=c1[nH]c2ccccc2cc1CSc1ccccc1Nc1nccc(-c2ccc(C(F)(F)F)cc2)n1 | 62.6% | 38.1% | 103% | 48.7% | 117% | 67.8% | 69.8% | 68.3% | 63.2% | 66.7% | 112% | 74.6% | 68.1% | 40.3% | 43.4% | 90.4% | 79.3%
C#Cc1nc(C2=C(C)C(=O)/C(=N/OC(C)=O)C2)cs1 | 32.3% | 78.3% | 99.4% | 89.9% | 104% | -37.2% (active) | 111% | 90.7% | 1.61% (active) | 79.9% | 95% | 94.8% | 110% | 68.4% | 78.4% | 117% | 46.8%
C#Cc1nc(C2=C(C)C(OC(=O)CCC(=O)O)CC2)cs1 (centres undefined) | 102% | 99.3% | 125% | 108% | 125% | 5.79% (active) | 121% | 92.5% | 89.7% | 98% | 102% | 106% | 113% | 87.6% | 114% | 109% | 79.2%
Cc1cc(C(NC(=O)CCCCCNc2cccc3c2C(=O)N(C2CCC(=O)NC2=O)C3=O)c2cccnc2)c(O)c2ncccc12 (centres undefined) | 14.6% | 11.1% | 49.8% | 19.4% | 25.4% | 9.13% (active) | 14.2% | 1.22% (active) | 79.6% | 12.1% | -30.8% (active) | 30.7% | 13.3% | 12.2% | 24.8% | 2.27% (active) | 17.6%
CC(O)C(NC(=O)C1CCCN1C(=O)CNC(=O)C1CC(=O)NCC(=O)NC(Cc2c[nH]c3ccccc23)C(=O)NC(Cc2ccc(O)cc2)C(=O)NCC(=O)NC(CO)C(=O)NC(CCC(N)=O)C(=O)NC(Cc2c[nH]c3ccccc23)C(=O)N1)C(=O)NCC(=O)NC(CCC(N)=O)C(=O)NC(CCCNC(=N)N)C(=O)NC(CC(=O)O)C(=O)O (centres undefined) | 83.5% | 101% | 110% | 99.8% | 106% | 105% | 102% | 102% | 104% | 106% | 115% | 100% | 102% | 96.4% | 97.4% | 120% | 105%
CCOC(=O)c1c(Nc2ccccc2)nn2c(N)c(C#N)c(-c3ccc(Cl)cc3)nc12 | 86.1% | 42.5% | 78.5% | 44.1% | 59.4% | 70.5% | 81.8% | 33.8% | 71% | 68.5% | 96.7% | 70.3% | 65.8% | 65.2% | 59.9% | 83.5% | 64.1%
c1ccc2c(NCCCn3ccnc3)c3oc4ccccc4c3nc2c1 | -25.4% (active) | -16.9% (active) | 1.5% (active) | -10.6% (active) | 16.5% | -6.93% (active) | 5.25% (active) | 19.7% | 2.5% (active) | 17% | 21.6% | 3.7% (active) | -16.9% (active) | -11.4% (active) | 6.12% (active) | 0.465% (active) | 7.47% (active)
COc1cc(OC)c(C2SCC(=O)N2Nc2ncnc3ccccc23)cc1OC (centres undefined) | 115% | 106% | 109% | 103% | 127% | 106% | 119% | 112% | 104% | 106% | 105% | 103% | 105% | 91.8% | 107% | 111% | 107%

Reference: PubChem BioAssay (NCI)
